Experimental findings from PubChem BioAssay are described below.

Calls of active or inactive are those of the source.

In one test the target is Albumin (Bos taurus) (UniProt P02769). Nature of the test: compounds binding labelled BSA control protein – biochemical, small-molecule microarray, Alexa647 label, 635/667 nm fluorescence, artefact control for SMM control protein annotation, profiling panel (AID 1118).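 Further: score merges 667 nm emission intensity and signal-to-noise per printed compound spot.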 The note with it: BSA-A647 binding, fluorescence 635 nm, higher = more signal.
A short description of test [1]: probe aXIP binding to arrayed compounds – biochemical, NeuroSMM set, 635/667 nm fluorescence, primary screen (AID 1119).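 Further: probe is the protein aXip251-270 applied at 1 µg/mL to compound-printed slides; binding of probe to printed compounds measured as 667 nm fluorescence plus signal to noise.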 The note with it: small-molecule microarray, higher = more signal, called active from +8 up or from −8 down.
A short description of test [2]: probe aNOTCH3 binding on compound microarray – biochemical, small-molecule microarray, 635/667 nm fluorescence, primary screen (AID 1120).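 Further: probe is a biotin-tagged antibody raised against NOTCH3 rather than NOTCH3 protein; score merges spot fluorescence near 667 nm with spot signal to noise.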 The note with it: higher = more signal.
Test [3] in a line: probe aNOTCH2 binding on compound microarray – biochemical, small-molecule microarray, 635/667 nm fluorescence, primary screen (AID 1121).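 Further: score merges feature fluorescence read at 667 nm with its signal to noise.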 The note with it: higher = more signal.
Test [4] deals with Carbonic anhydrase 2 (Homo sapiens) (UniProt P00918). Nature of the test: compounds binding carbonic anhydrase 2 – biochemical, small-molecule microarray, Alexa647-labelled CAII, profiling panel (AID 1122). The note with it: CAII-A647 binding fluorescence, higher = more signal.
The nature of test [5]: COS7 lysate on small-molecule microarray, probe aHis, 635 nm (AID 1123).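 Further: z-score combines 667nm fluorescence intensity with signal-to-noise per printed compound spot.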 The note with it: COS7 cell lysate, fluorescence, higher = more signal.
A short description of test [6]: probe aLAP1 signal on lysate-treated microarray – cell lysate, small-molecule microarray, COS7 lysate, primary screen (AID 1124).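 Further: lysate comes from COS7 cells expressing LAP1 and is applied at 0.3 µg/mL; score merges spot fluorescence near 667 nm with signal-to-noise over triplicate slides.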 The note with it: probe aLAP1, fluorescence, higher = more signal.
Another test has as its system Sam68 (KHDRBS1). Nature of the test: compounds binding KHDRBS1 protein – biochemical, small-molecule microarray, 635 nm fluorescence, primary screen (AID 1125).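 Further: score merges 667 nm channel intensity with signal to noise over triplicate slides.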 The note with it: higher = more signal.
Test [7] relates to Chordin-like protein 2 (CHRDL2). In words: compounds binding chordin-like 2 – biochemical, small-molecule microarray, 635 nm fluorescence, primary screen (AID 1126).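 Further: printed compound slides probed with Chrdl2 protein at 4 µg/mL for 1 h at 4 C; score merges 667 nm emission intensity with signal to noise over three replicate slides.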 The note with it: fluorescence 635 nm, higher = more signal.
Test [8] has as its target Concanavalin-A (Canavalia ensiformis) (UniProt P02866). Nature of the test: compounds binding concanavalin A lectin – biochemical, small-molecule microarray, Alexa647 label, 635 nm, artefact control for SMM control protein annotation, primary screen (AID 1127).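 Further: z combines 667 nm emission intensity with signal-to-noise across three replicate slides.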 The note with it: ConA-A647 binding fluorescence, higher = more signal.
The nature of test [9]: compounds binding Alexa647 anti-His antibody – biochemical, small-molecule microarray, 635 nm fluorescence, artefact control for SMM control protein annotation, primary screen (AID 1128).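 Further: score merges feature fluorescence with signal-to-noise for each printed compound spot.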 The note with it: higher = more signal.
Test [10] relates to Human papillomavirus type 1a E7 protein (residues 1-88). Nature of the test: HPV1a E7 small-molecule binders, primary screen, biochemical, small-molecule microarray, residues 1-88, 635 nm (AID 1129). The note with it: small-molecule microarray binding, fluorescence 635 nm; higher = more signal.
In test [11] the target is Focal adhesion kinase 1 (Homo sapiens) (UniProt Q05397). Nature of the test: PTK2 protein binding on printed compound slides – biochemical, small-molecule microarray, 635/667 nm fluorescence, BSA, DTT, primary screen (AID 1130).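 Further: composite of spot emission at 667 nm and signal to noise over triplicate slides.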 The note with it: 635 nm fluorescence, higher = more signal.
Test [12] relates to Fibrinogen (Alexa647-labelled). In words: Alexa647-fibrinogen binding to printed small molecules – biochemical, small-molecule microarray, 635/667 nm fluorescence, artefact control for SMM control-protein annotation, profiling panel (AID 1131).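 Further: z-score merges 667 nm fluorescence with per-spot signal-to-noise over triplicate slides.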 The note with it: fibrinogen-A647 binding fluorescence, higher = more signal.
The target in test [13] is Follistatin (Homo sapiens) (UniProt P19883). In words: FST protein binding to printed compounds – biochemical, small-molecule microarray, 635/667 nm fluorescence, primary screen (AID 1132). The note with it: 635 nm fluorescence, higher = more signal.
Test [14] has as its target Fibroblast growth factor 2 (Homo sapiens) (UniProt P09038). In words: basic fibroblast growth factor binding to printed compounds – biochemical, small-molecule microarray, 635/667 nm fluorescence, primary screen (AID 1133). The note with it: FGF2, fluorescence 635/667, higher = more signal.
Test [15] can be described thus: JC-1 mitochondrial potential readout, lung cancer cells – cell-based, A549, JC-1 fluorescence, basal, 24 h, 100 nL, profiling panel (AID 1138).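 Further: A549 lung adenocarcinoma cells under basal conditions with no added stimulus; test concentration not given here.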 The note with it: higher = more signal.
Another test deals with Lefty1. Nature of the test: Lefty1 protein binding to printed compounds – biochemical, small-molecule microarray, 635/667 nm fluorescence, primary screen (AID 1139). The note with it: fluorescence 635/667, higher = more signal.
Test [16] deals with wheat germ agglutinin (Triticum aestivum), Alexa647-labelled. Nature of the test: Alexa647-WGA lectin binding to printed small molecules – biochemical, small-molecule microarray, 635/667 nm fluorescence, artefact control for SMM control-protein annotation, profiling panel (AID 1140).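 Further: score merges 667 nm feature emission with signal to noise over triplicate slides.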 The note with it: WGA-A647 binding, 635 nm fluorescence, higher = more signal.
For test [17], the target named is Luciferin 4-monooxygenase (Photinus pyralis) (UniProt P08659). Nature of the test: inhibition of purified Photinus pyralis luciferase – biochemical, luminescence, purified enzyme, 2006 set, primary screen (AID 1141).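 Further: cell-free assay with purified firefly luciferase at 100 ng per well in PBS; test concentration not given here.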 The note with it: purified firefly luciferase, SteadyGlo luminescence, 30 min; higher = more signal, called active from +8 up or from −8 down.
Sequence of Luciferin 4-monooxygenase (Photinus pyralis) (P08659 whole entry, looked up): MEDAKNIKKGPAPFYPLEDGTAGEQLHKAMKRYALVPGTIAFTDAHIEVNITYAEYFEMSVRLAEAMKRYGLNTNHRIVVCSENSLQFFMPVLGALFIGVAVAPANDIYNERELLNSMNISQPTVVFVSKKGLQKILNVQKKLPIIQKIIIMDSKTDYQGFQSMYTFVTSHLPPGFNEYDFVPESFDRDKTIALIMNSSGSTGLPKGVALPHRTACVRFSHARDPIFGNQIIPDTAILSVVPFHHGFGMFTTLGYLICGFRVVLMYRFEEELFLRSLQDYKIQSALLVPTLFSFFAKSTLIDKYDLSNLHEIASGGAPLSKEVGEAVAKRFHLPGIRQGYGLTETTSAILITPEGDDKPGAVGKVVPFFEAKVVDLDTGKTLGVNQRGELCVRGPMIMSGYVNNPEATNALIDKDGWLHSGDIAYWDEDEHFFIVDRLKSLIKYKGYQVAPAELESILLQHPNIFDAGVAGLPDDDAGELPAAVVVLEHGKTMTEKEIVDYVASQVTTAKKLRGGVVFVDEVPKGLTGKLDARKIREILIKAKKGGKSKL

Sequence of Focal adhesion kinase 1 (Homo sapiens) (Q05397 whole entry, looked up): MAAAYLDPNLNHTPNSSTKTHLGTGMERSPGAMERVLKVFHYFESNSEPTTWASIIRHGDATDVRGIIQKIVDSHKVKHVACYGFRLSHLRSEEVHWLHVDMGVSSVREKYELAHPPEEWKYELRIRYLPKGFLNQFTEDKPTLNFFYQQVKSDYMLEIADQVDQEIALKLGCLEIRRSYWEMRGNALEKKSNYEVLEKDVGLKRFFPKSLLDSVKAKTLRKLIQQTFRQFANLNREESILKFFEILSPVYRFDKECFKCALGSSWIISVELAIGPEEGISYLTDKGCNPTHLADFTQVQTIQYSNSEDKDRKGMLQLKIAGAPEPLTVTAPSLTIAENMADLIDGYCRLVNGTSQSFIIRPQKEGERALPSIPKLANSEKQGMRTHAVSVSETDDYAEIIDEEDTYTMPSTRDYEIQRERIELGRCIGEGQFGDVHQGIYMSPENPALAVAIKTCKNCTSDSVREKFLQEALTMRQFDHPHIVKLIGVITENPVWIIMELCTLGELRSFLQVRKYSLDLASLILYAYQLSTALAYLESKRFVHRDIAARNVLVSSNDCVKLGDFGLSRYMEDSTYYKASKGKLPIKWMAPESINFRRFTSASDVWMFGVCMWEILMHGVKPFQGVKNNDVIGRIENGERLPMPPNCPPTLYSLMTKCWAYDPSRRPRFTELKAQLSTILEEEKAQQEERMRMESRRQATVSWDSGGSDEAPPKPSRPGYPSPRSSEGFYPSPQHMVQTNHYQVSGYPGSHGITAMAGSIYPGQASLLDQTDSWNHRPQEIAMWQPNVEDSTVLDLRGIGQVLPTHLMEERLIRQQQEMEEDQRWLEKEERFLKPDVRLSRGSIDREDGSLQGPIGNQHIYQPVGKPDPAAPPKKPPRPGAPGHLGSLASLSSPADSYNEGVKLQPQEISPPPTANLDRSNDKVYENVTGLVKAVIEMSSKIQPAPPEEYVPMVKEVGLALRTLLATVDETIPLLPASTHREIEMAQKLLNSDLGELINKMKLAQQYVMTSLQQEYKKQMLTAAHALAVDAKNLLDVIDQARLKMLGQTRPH
Sequence of Albumin (Bos taurus) (P02769 whole entry, looked up): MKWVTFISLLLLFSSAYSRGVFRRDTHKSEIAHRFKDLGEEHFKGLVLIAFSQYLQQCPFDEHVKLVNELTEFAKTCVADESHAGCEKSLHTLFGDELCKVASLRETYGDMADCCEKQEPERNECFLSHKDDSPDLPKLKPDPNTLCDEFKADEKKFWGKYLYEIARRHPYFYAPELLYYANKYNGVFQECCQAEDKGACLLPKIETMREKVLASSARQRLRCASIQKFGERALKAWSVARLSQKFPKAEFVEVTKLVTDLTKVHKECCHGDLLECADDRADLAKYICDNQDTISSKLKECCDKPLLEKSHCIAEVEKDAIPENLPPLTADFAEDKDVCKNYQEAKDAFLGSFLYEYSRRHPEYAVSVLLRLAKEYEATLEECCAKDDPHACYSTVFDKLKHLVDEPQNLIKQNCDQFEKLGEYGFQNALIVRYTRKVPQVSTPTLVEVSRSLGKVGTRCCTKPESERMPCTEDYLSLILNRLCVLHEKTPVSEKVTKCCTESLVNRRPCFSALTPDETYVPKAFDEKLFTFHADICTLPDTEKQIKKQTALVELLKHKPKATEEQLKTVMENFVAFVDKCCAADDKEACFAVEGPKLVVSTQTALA
Sequence of Concanavalin-A (Canavalia ensiformis) (P02866 whole entry, looked up): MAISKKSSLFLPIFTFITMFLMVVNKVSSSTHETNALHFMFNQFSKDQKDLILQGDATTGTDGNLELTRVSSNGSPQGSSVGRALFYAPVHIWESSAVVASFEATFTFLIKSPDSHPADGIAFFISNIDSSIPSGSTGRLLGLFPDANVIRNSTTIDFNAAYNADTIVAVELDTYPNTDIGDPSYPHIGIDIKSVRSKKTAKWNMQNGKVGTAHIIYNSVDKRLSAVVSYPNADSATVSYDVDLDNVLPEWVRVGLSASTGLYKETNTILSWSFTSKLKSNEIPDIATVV
Sequence of Follistatin (Homo sapiens) (P19883 whole entry, looked up): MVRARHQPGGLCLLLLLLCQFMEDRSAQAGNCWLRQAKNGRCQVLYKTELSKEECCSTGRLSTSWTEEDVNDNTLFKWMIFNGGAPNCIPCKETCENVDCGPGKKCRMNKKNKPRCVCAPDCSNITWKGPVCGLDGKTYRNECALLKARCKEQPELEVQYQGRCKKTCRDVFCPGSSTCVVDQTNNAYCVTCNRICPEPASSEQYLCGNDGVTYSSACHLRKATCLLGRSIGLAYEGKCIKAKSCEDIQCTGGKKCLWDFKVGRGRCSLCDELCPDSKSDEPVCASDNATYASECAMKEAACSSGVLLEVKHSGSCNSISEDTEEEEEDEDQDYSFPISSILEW
Sequence of Fibroblast growth factor 2 (Homo sapiens) (P09038 whole entry, looked up): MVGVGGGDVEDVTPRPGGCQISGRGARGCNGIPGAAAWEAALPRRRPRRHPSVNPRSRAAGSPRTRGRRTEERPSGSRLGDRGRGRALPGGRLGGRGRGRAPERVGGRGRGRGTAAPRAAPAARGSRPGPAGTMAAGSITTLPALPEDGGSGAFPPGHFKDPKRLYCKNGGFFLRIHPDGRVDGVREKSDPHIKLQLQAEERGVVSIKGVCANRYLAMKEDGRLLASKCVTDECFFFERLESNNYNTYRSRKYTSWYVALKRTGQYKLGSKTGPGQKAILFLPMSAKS

For `COCCOC(=O)N1C(=O)[C@@]2(c3ccccc31)[C@H](C(=O)N1CCc3cc(OC)c(OC)cc3C1)[C@H]1C(=O)O[C@H](c3ccccc3)[C@H](c3ccccc3)N1[C@@H]2c1ccc(OCCO)cc1`, the composite z-score with Albumin (Bos taurus) was 0.843; in test [2] it was -0.0343; in test [3], -0.0903; in test [4], 0.486; in test [5], 2.59; in test [6] it was 0.953. In addition, the composite z-score turned out to be 1.32 in the test on Sam68 (KHDRBS1); 0.417 in test [7]; 1.09 in test [8]; 2.67 in [9]; 1.22 in test [10]; 0.789 in [11]. The composite z-score in test [12] amounted to 0.896; in test [13] it was 1.25; in test [14], 1.1; in the test with Lefty1 it was 0.492; in [16], 0.722. Further, in [1], the composite Z-score was -0.386 (inactive). In addition, the z-score in test [15] was -0.382; in test [17], -1.76 (inactive).
Consider `COc1ccc([Si](C)(C)[C@H]2[C@H](CC(=O)N3Cc4ccccc4C[C@H]3CO)O[C@@]3(C(=O)N(Cc4cccc(N5CCC5=O)c4)c4ccccc43)[C@@H]2C)cc1`, for which the composite z-score with Albumin (Bos taurus) was -0.606; in test [2], -0.0003; in [3] it was -0.14; in test [4], 0.584; in test [5], 1.4; in test [6], 0.0972. Moreover, the composite z-score in the test on Sam68 (KHDRBS1) came out at 1.2; in test [7] it was 1.21; in [8], 0.64; in [9] it was 0.322; in test [10], 1.19; in test [11] it was 0.527. Besides, the composite z-score in [12] was determined as 0.135; in [13], 1.33; in [14], 1.47; in the test with Lefty1, 1.22; in test [16], 0.107. In addition, the composite Z-score in [1] was 0.923 (inactive). For the same compound, the figures for the z-score in [15] and in test [17] were 0.526 and -0.796 (inactive), respectively.
With `C[N+](C)(C)CCCCNC(=O)[C@@H]1C[C@@H]2C(=O)N[C@@H](Cc3ccccc3)C(=O)N2[C@@H]1c1cccc(OCCO)c1`, the composite z-score was -0.634 in the test with Albumin (Bos taurus); -0.217 in test [2]; -0.199 in test [3]; 0.66 in [4]; 0.959 in test [5]; -0.15 in test [6]. The composite z-score in the test with Sam68 (KHDRBS1) was -0.174; in [7] it was 1.04; in test [8], -0.504; in test [9], 3.38; in [10], -0.636; in test [11] it was -0.449. In addition, the composite z-score is -1.23 in test [12]; 1.32 in test [13]; 1.55 in test [14]; 0.245 in the test with Lefty1; -1.02 in test [16]. Also, the composite Z-score in test [1] is 0.668 (inactive). Besides, the z-score in [15] is 1.21; in test [17] it was -1.75 (inactive).
For the compound `CCOC(=O)C[C@H]1[C@H](OC(=O)c2ccc(C(=O)c3ccccc3)cc2)[C@@H](NC(=O)c2ccc3ccccc3n2)c2cc(OCCCO)ccc2N1C(=O)c1ccccc1`, the composite z-score in the test with Albumin (Bos taurus) is 0.583; in [2], 0.0488; in [3], -0.0646; in test [4], 0.249; in [5] it was 0.994; in test [6], 0.545. Besides, the composite z-score in the test on Sam68 (KHDRBS1) is 1.29; in [7], -0.322; in [8], 1.12; in test [9] it was -0.0053; in test [10], 0.924; in test [11], 0.0305. The composite z-score in test [12] stood at 0.807; in test [13] it was 0.559; in test [14], 0.674; in the test with Lefty1, 1.63; in test [16], 0.761. Besides, the composite Z-score in test [1] is -0.12 (inactive). Further, the z-score is 0.332 in [15] and 0.393 (inactive) in test [17].
On to `Cc1ccc(S[C@]2(C(=O)NCCCN(C)C)CC(=O)N(Cc3cc(C(F)(F)F)cc(C(F)(F)F)c3)[C@@H]2c2ccc(CO)cc2)cc1`, for which the composite z-score is 0.384 in the test with Albumin (Bos taurus); -0.149 in test [2]; -0.106 in test [3]; 0.874 in [4]; 0.616 in test [5]; 0.357 in [6]. In addition, the composite z-score is -0.427 in the test on Sam68 (KHDRBS1); -0.869 in [7]; -0.949 in test [8]; -0.237 in [9]; -0.817 in test [10]; 0.145 in test [11]. Also, the composite z-score in test [12] is -0.603; in test [13], -0.802; in [14], -1.33; with Lefty1, -0.493; in test [16] it was 0.0796. For the same compound, the composite Z-score in [1] was 0.624 (inactive). Moreover, the z-score in [15] is 0.134; in [17], -0.303 (inactive).
